# Measurements published in PMC4336329 (PLoS ONE, 2015).
# Screen size: about 310,000 compounds; about 2,200 (0.71%) showed an effect of 50% or more. The effect is printed as a negative number. Only a selection was taken, and strong results are over-represented in it overall.
# Target: human ether-à-go-go-related gene (hERG) potassium channel (human, UniProt Q12809)
# Experiment: primary screen, population patch clamp on CHO cells stably expressing hERG; higher = less effect of the substance
# human ether-à-go-go-related gene (hERG) potassium channel, sequence (Q12809 whole entry, looked up): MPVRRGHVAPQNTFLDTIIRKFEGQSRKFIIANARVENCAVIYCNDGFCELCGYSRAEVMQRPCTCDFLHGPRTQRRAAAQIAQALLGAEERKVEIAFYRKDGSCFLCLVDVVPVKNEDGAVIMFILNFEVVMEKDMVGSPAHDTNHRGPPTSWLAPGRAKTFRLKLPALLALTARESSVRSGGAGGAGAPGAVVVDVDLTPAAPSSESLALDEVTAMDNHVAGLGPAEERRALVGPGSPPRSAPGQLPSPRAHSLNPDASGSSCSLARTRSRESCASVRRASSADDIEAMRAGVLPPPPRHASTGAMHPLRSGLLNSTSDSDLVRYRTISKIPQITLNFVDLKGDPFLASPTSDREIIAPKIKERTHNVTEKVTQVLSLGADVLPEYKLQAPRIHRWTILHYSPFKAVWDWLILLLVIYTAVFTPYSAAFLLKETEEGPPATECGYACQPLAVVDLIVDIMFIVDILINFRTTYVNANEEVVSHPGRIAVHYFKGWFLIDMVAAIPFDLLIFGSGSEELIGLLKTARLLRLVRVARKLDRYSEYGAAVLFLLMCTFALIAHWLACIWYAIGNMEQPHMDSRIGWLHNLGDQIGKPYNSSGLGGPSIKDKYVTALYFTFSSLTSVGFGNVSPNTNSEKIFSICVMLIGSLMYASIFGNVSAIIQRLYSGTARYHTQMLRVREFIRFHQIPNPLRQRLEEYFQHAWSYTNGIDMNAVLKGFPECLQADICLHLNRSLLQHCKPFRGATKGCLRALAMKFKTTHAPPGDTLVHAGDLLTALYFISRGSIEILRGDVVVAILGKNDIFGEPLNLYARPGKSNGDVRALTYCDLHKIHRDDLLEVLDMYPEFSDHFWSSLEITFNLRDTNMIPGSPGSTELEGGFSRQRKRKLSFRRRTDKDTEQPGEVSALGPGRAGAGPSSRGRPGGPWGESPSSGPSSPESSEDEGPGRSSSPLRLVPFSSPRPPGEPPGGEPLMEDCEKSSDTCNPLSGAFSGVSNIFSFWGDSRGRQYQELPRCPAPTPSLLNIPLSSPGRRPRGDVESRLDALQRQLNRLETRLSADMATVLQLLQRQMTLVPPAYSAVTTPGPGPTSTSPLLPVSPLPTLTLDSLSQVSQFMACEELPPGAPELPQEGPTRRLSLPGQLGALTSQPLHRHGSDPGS
row,SMILES,"hERG current change (%, negative = inhibition) at 1uM [%]"
1,O=C(c1cc(-c2ccc(Cl)cc2)n(-c2ccc(Cl)cc2)n1)N1CCOCC1,-56.8
2,COc1cccc(NC(=O)CN2CCN(CC(=O)Nc3ccc(F)cc3)CC2)c1,-90.6
3,CCCCCCCN1C(Nc2ccccc2)=NC[C@@H]1C,-55.2
4,Cc1ccc(Nc2nc(NCCCN3CCOCC3)nc(N)c2[N+](=O)[O-])cc1C,4.15
5,COc1ccc(/C=N/NC(=O)c2ccc(Br)cc2)cc1CN1CCOCC1,-23.8
6,CCCCc1cc2c(s1)CCCC/C2=N/O,2.41
7,O=C(NCCc1ccccc1)C1CCC(=O)N(Cc2ccc(Cl)cc2)C1 (centres unmarked),5.85
8,CCCOC(=O)c1ccc(NC(=O)/C=C/c2cccs2)cc1,7.88
9,COC(=O)c1sccc1-n1cccc1C(=O)C(=O)N1CCOCC1,-87.6
10,Cc1ccc(C2=CC(=O)C[C@H](c3ccc(Cl)cc3)C2)cc1,10.4
11,COc1ccc(CNC(=O)C(C)Sc2nc3ccccc3c(=O)n2CCCN2CCOCC2)cc1 (centres unmarked),-95
12,CCCn1c(SCC(=O)Nc2ccccc2OC)nnc1-c1ccco1,-18.2
13,CCOC(=O)C1(CC2CC2)CCN(Cc2ccc(OC)cc2F)CC1,-73.3
14,Cc1ccc(Nc2c3c(nc4ccccc24)CCC3)cc1.Cl,-57.7
15,CCCCN1C(=O)NC(=O)/C(=C/c2cnc(SC)nc2)C1=O,7.6
16,O=C(NCCCN1CCOCC1)c1ccc(N2CCCC2)c([N+](=O)[O-])c1,4.41
17,O=C(Cc1ccc([N+](=O)[O-])cc1)NCc1ccccn1,12.5
18,C=CCOc1cccc(C(=O)N2CCC(CCC(=O)NC3CC3)CC2)c1,12.6
19,COCc1ccc(CN2CCCC(CCC(=O)NCc3cccc(OC)c3)C2)o1 (centres unmarked),11
20,COc1cc(C(=O)O)ccc1OCc1ccncc1,14.1
21,CC(=O)N/N=C/c1cc(C)n(-c2ccc(Br)cc2)c1C,1.14
22,CCn1c(CC(=O)Nc2ccccc2)nnc1SCC(=O)NC1CCCC1,5.86

row,SMILES,"hERG current change (%, negative = inhibition) at 1uM [%]"
1,C=CCn1c(SCC(=O)NC2CCCC2)nc2c([nH]c3ccccc32)c1=O,-16.9
2,C=C(C)CSc1nc(N)c2c(C)c(C)sc2n1,10.3
3,CCOc1ccc(OCC(=O)N2CCC3(CC2)CC(=O)c2ccccc2O3)cc1,-56.8
4,Cc1ccnc(N2C(=O)OC(C)(C)C2(C)O)c1 (centres unmarked),-0.922
5,O=C(c1cccc(C(F)(F)F)c1)C1CCCN(Cc2cccn2-c2ncccn2)C1 (centres unmarked),-105
6,CN1CC[C@@]2(C)c3cc(O)ccc3N(C)C2O1 (some centres unmarked),4.17
7,Cc1ccccc1C(=O)NC1CCN(C(=O)N2CCOCC2)CC1,12.6
8,CC(C)(C)NC(=O)Cn1c(SCC(=O)Nc2nccs2)nc2ccccc21,10.4
9,COc1ccc(CN2CCN(Cc3cc(=O)oc4cc(C)ccc34)CC2)c(OC)c1OC,-87.6
10,O=S(=O)(c1ccc(NC(=S)NCCc2ccccc2)cc1)N1CCOCC1,3.71
11,CCN(CC)CCNC(=O)c1ccc(NC(=O)c2cc(-c3ccco3)nc3ccccc23)cc1,9.15
12,Cc1c(CCOC(=O)c2ccccc2)sc[n+]1CC(=O)c1ccc(Br)cc1.[Br-],-82.8
13,Cc1cc(Br)ccc1NC(=O)CN1C(=O)C2CC=CCC2C1=O (centres unmarked),2.16
14,COc1ccc(OCC(=O)Nc2c(C(=O)N3CCN(C)CC3)oc3ccccc23)cc1,-15
15,Cc1cccn2c(=O)c3cc(C(=O)NC4CCCCC4)c(=N)n(Cc4ccccc4)c3nc12,-40.2
16,O=C(COc1ccc(-n2cnnn2)cc1)NCCc1ccc(F)cc1,-5.74
17,CC(C)N(CCNC(=O)c1ccc(CS(=O)(=O)c2c(Cl)cccc2Cl)o1)Cc1ccccc1,-3.94
18,O=C(/C=C/c1ccccc1Cl)N1CCN(c2ncccn2)CC1,7.12
19,Cc1cc(/C=N/NC(N)=S)c(C)n1-c1ccc(Cl)cc1,1.13
20,CCN(CC)/C(=N\S(=O)(=O)c1ccccc1C)c1ccccc1,-5.09
21,CN(C)CCNC(=O)/C(=C/c1ccc(-c2ccc(Cl)cc2Cl)o1)NC(=O)c1ccccc1,-7.71
22,COc1ccc(Cl)c(N2CCN(CCCNC(=O)Nc3ccc(C)cc3)CC2)c1,-24.5
